Laboratory results as given in PubChem BioAssay AID1159580 (chemical genetic matrix, 2015).
The campaign covered roughly 5,500 compounds. About 2,000 (36%) were called active. Not shown: some 18% with an inconclusive outcome. Rule as the data show it: active = normalized growth mostly below about 0.91 (no sharp cut-off); inconclusive = no clear call, values can overlap the other calls; inactive = mostly above about 0.92. Some of the results follow.

Assay: chemical genetic growth profiling, strain panel (AID 1159580);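 also: tested at 20 µM; growth read once vehicle control cultures reached saturation at 30 °C; 1 = growth at the plate median or of vehicle wells; lower values mean less growth of the strain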
Details: growth OD

Measured: normalized growth

CC(=O)Nc1c(I)cc(I)c(C(=O)O)c1I
inactive: S. cerevisiae deletion strains, locus YJR075W, strain HOC1, stronger effect = lower value 1 | S. cerevisiae deletion strains, locus YKL009W, strain mrt4, stronger effect = lower value 0.978 | S. cerevisiae deletion strains, locus YKL068W, stronger effect = lower value 0.986 | S. cerevisiae deletion strains, locus YKL085W, strain MDH1 (second series), stronger effect = lower value 1.01 | S. cerevisiae deletion strains, locus YKL085W, strain MDH1, stronger effect = lower value 1.01 | S. cerevisiae deletion strains, locus YKL160W, strain elf1, stronger effect = lower value 0.985 | S. cerevisiae deletion strains, locus YKL190W, strain CNB1, stronger effect = lower value 1.02 | S. cerevisiae deletion strains, locus YKR001C, strain vps1, stronger effect = lower value 0.986 | S. cerevisiae deletion strains, locus YKR026C, strain gcn3, stronger effect = lower value 0.975 | S. cerevisiae deletion strains, locus YKR091W, strain srl3, stronger effect = lower value 0.981 | S. cerevisiae deletion strains, locus YLL001W, strain dnm1, stronger effect = lower value 0.953 | S. cerevisiae deletion strains, locus YLL026W, stronger effect = lower value 0.985 | S. cerevisiae deletion strains, locus YLL041C, strain sdh2, stronger effect = lower value 0.972 | S. cerevisiae deletion strains, locus YLR027C, strain aat2, stronger effect = lower value 0.981 | S. cerevisiae deletion strains, locus YLR039C, strain RIC1, stronger effect = lower value 1.01 | S. cerevisiae deletion strains, locus YLR058C, strain SHM2, stronger effect = lower value 0.994 | S. cerevisiae deletion strains, locus YLR102C, strain apc9, stronger effect = lower value 0.991 | S. cerevisiae deletion strains, locus YLR113W, strain HOG1, stronger effect = lower value 1 | S. cerevisiae deletion strains, locus YLR221C, strain rsa3, stronger effect = lower value 1.01 | S. cerevisiae deletion strains, locus YLR258W, strain gsy2, stronger effect = lower value 0.976 | S. cerevisiae deletion strains, locus YLR262C, strain YPT6 (second series), stronger effect = lower value 0.971 | S. cerevisiae deletion strains, locus YLR262C, strain YPT6, stronger effect = lower value 0.954 | S. cerevisiae deletion strains, locus YLR268W, strain sec22, stronger effect = lower value 0.996 | S. cerevisiae deletion strains, locus YLR320W, strain mms22, stronger effect = lower value 0.99 | S. cerevisiae deletion strains, locus YLR330W, strain CHS5, stronger effect = lower value 0.998 | S. cerevisiae deletion strains, locus YLR342W, strain FKS1 (second series), stronger effect = lower value 1.04 | S. cerevisiae deletion strains, locus YLR342W, strain FKS1, stronger effect = lower value 0.978 | S. cerevisiae deletion strains, locus YLR357W, strain rsc2, stronger effect = lower value 1 | S. cerevisiae deletion strains, locus YLR370C, strain arc18, stronger effect = lower value 0.989 | S. cerevisiae deletion strains, locus YLR371W, strain rom2, stronger effect = lower value 0.993 | S. cerevisiae deletion strains, locus YLR384C, strain iki3, stronger effect = lower value 0.98 | S. cerevisiae deletion strains, locus YLR418C, strain cdc73, stronger effect = lower value 0.99 | S. cerevisiae deletion strains, locus YML016C, strain PPZ1, stronger effect = lower value 0.993 | S. cerevisiae deletion strains, locus YML032C, strain rad52, stronger effect = lower value 0.987 | S. cerevisiae deletion strains, locus YML120C, strain ndi1, stronger effect = lower value 0.981 | S. cerevisiae deletion strains, locus YML124C, strain tub3, stronger effect = lower value 0.988 | S. cerevisiae deletion strains, locus YMR058W, strain fet3, stronger effect = lower value 0.989 | S. cerevisiae deletion strains, locus YMR078C, strain ctf18, stronger effect = lower value 0.988 | S. cerevisiae deletion strains, locus YMR125W, strain sto1, stronger effect = lower value 0.96 | S. cerevisiae deletion strains, locus YMR129W, stronger effect = lower value 0.96 | S. cerevisiae deletion strains, locus YMR205C, strain PFK2, stronger effect = lower value 0.977 | S. cerevisiae deletion strains, locus YMR223W, strain ubp8, stronger effect = lower value 0.972 | S. cerevisiae deletion strains, locus YMR231W, strain pep5, stronger effect = lower value 0.982 | S. cerevisiae deletion strains, locus YMR263W, strain SAP30, stronger effect = lower value 1.01 | S. cerevisiae deletion strains, locus YMR307W, strain GAS1, stronger effect = lower value 1.07 | S. cerevisiae deletion strains, locus YNL067W, strain RPL9B, stronger effect = lower value 1 | S. cerevisiae deletion strains, locus YNL071W, strain lat1, stronger effect = lower value 0.987 | S. cerevisiae deletion strains, locus YNL128W, strain TEP1, stronger effect = lower value 1.01 | S. cerevisiae deletion strains, locus YNL153C, strain GIM3, stronger effect = lower value 0.993 | S. cerevisiae deletion strains, locus YNL183C, strain NPR1, stronger effect = lower value 0.968 | S. cerevisiae deletion strains, locus YNL209W, strain ssb2, stronger effect = lower value 0.99 | S. cerevisiae deletion strains, locus YNL233W, strain BNI4, stronger effect = lower value 0.998 | S. cerevisiae deletion strains, locus YNL248C, strain rpa49, stronger effect = lower value 0.992 | S. cerevisiae deletion strains, locus YNL250W, strain rad50, stronger effect = lower value 0.986 | S. cerevisiae deletion strains, locus YNL271C, strain bni1, stronger effect = lower value 0.989 | S. cerevisiae deletion strains, locus YNL298W, strain CLA4, stronger effect = lower value 0.986 | S. cerevisiae deletion strains, locus YNL307C, strain MCK1, stronger effect = lower value 0.987 | S. cerevisiae deletion strains, locus YNL322C, strain KRE1 (second series), stronger effect = lower value 0.971 | S. cerevisiae deletion strains, locus YNL322C, strain KRE1, stronger effect = lower value 1 | S. cerevisiae deletion strains, locus YNR049C, strain mso1, stronger effect = lower value 0.993 | S. cerevisiae deletion strains, locus YNR052C, strain pop2, stronger effect = lower value 0.999 | S. cerevisiae deletion strains, locus YOL006C, strain TOP1, stronger effect = lower value 1.02 | S. cerevisiae deletion strains, locus YOL012C, strain htz1 0.771 | S. cerevisiae deletion strains, locus YOL147C, strain pex11, stronger effect = lower value 0.992 | S. cerevisiae deletion strains, locus YOR001W, strain rrp6, stronger effect = lower value 0.976 | S. cerevisiae deletion strains, locus YOR061W, strain CKA2, stronger effect = lower value 1 | S. cerevisiae deletion strains, locus YOR069W, strain VPS5, stronger effect = lower value 0.988 | S. cerevisiae deletion strains, locus YOR070C, strain gyp1, stronger effect = lower value 0.988 | S. cerevisiae deletion strains, locus YOR080W, strain dia2, stronger effect = lower value 0.975 | S. cerevisiae deletion strains, locus YOR083W, strain WHI5, stronger effect = lower value 0.984 | S. cerevisiae deletion strains, locus YOR106W, strain vam3, stronger effect = lower value 0.964 | S. cerevisiae deletion strains, locus YOR136W, strain idh2, stronger effect = lower value 0.987 | S. cerevisiae deletion strains, locus YOR144C, strain elg1, stronger effect = lower value 0.995 | S. cerevisiae deletion strains, locus YOR184W, strain ser1, stronger effect = lower value 0.969 | S. cerevisiae deletion strains, locus YOR231W, strain MKK1, stronger effect = lower value 1.02 | S. cerevisiae deletion strains, locus YOR265W, strain rbl2, stronger effect = lower value 0.98 | S. cerevisiae deletion strains, locus YOR270C, strain vph1, stronger effect = lower value 0.951 | S. cerevisiae deletion strains, locus YOR290C, strain snf2, stronger effect = lower value 1 | S. cerevisiae deletion strains, locus YOR316C, strain cot1, stronger effect = lower value 0.991 | S. cerevisiae deletion strains, locus YPL051W, strain arl3, stronger effect = lower value 0.981 | S. cerevisiae deletion strains, locus YPL055C, strain LGE1, stronger effect = lower value 1.05 | S. cerevisiae deletion strains, locus YPL078C, strain atp4, stronger effect = lower value 0.961 | S. cerevisiae deletion strains, locus YPL106C, strain sse1, stronger effect = lower value 0.981 | S. cerevisiae deletion strains, locus YPL240C, strain hsp82, stronger effect = lower value 0.972 | S. cerevisiae deletion strains, locus YPL241C, strain CIN2, stronger effect = lower value 1.01 | S. cerevisiae deletion strains, locus YPL256C, strain CLN2, stronger effect = lower value 1.02 | S. cerevisiae deletion strains, locus YPR119W, strain clb2, stronger effect = lower value 0.986 | S. cerevisiae deletion strains, locus YPR141C, strain kar3, stronger effect = lower value 0.981 | S. cerevisiae deletion strains, locus YPR163C, strain tif3, stronger effect = lower value 0.997 | S. cerevisiae deletion strains, locus YPR167C, strain met16, stronger effect = lower value 0.983 | S. cerevisiae deletion strains, strain wtn01, stronger effect = lower value 0.986 | S. cerevisiae strains, strain wild type, stronger effect = lower value 1.05
